Targets with a hit are over-represented here; the source holds about 7,900 in all. About 0.6% of all pairs of compound and target were hits. A number with no mark means an inactive call.
Key:
Assay in all cases: log2 fold change, soluble protein after heating vs DMSO (PISA); higher = thermal stabilisation; K562 cells, 10 uM, 30 min; active = over 0.2 and 3.5 SD of the protein, either way, in both replicates (recomputed)
[1] = compound: COC1=CC=C(C=C1)CN2C=CC3=C2C=C(C=C3)C(=O)NO
Outline: (§1)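 K562 cells at 2×10^6 cells/mL were given 10 μM compound for 30 min. Aliquots then went through 3 min of heating across 48°C-58°C, were pooled, and were extracted in PBS with 0.5% NP-40 at 4°C, and the supernatant after 21,000xg for 90 min was quantified by TMTpro 16plex LC-MS/MS with channel sums equalised. Thermal stability relative to control samples, from duplicates, is given as log2 fold change.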

filanesib = compound: CON(C)C(=O)N1N=C(c2cc(F)ccc2F)S[C@@]1(CCCN)c1ccccc1 [filanesib]
Outline: as §1

zotarolimus = compound: CO[C@H]1C[C@@H]2CC[C@@H](C)[C@@](O)(O2)C(=O)C(=O)N2CCCC[C@H]2C(=O)O[C@H]([C@H](C)C[C@@H]2CC[C@H](n3cnnn3)[C@H](OC)C2)CC(=O)[C@H](C)/C=C(\C)[C@@H](O)[C@@H](OC)C(=O)[C@H](C)C[C@H](C)/C=C/C=C/C=C/1C [zotarolimus]
Outline: as §1

idasanutlin = compound: COc1cc(C(=O)O)ccc1NC(=O)[C@@H]1N[C@@H](CC(C)(C)C)[C@](C#N)(c2ccc(Cl)cc2F)[C@H]1c1cccc(Cl)c1F [idasanutlin]
Outline: as §1

alisertib = compound: COc1cc(Nc2ncc3c(n2)-c2ccc(Cl)cc2C(c2c(F)cccc2OC)=NC3)ccc1C(=O)O [alisertib]
Outline: as §1

[2] = compound: COc1cc2nc(-c3cc(F)ccc3O)nc(N[C@@H]3CNC[C@H]3C(C)(C)O)c2cc1OC
Outline: as §1

gefitinib = compound: COc1cc2ncnc(Nc3ccc(F)c(Cl)c3)c2cc1OCCCN1CCOCC1 [gefitinib]
Outline: as §1

[3] = compound: COc1cccc2cc(-c3nc([C@H]4CC[C@H](C(=O)O)CC4)n4ncnc(N)c34)[nH]c12
Outline: as §1

lapatinib = compound: CS(=O)(=O)CCNCc1ccc(-c2ccc3ncnc(Nc4ccc(OCc5cccc(F)c5)c(Cl)c4)c3c2)o1 [lapatinib]
Outline: as §1

pictilisib = compound: CS(=O)(=O)N1CCN(Cc2cc3nc(-c4cccc5[nH]ncc45)nc(N4CCOCC4)c3s2)CC1 [pictilisib]
Outline: as §1

UniProt Q9NRX5, sequence (Q9NRX5 whole entry, looked up): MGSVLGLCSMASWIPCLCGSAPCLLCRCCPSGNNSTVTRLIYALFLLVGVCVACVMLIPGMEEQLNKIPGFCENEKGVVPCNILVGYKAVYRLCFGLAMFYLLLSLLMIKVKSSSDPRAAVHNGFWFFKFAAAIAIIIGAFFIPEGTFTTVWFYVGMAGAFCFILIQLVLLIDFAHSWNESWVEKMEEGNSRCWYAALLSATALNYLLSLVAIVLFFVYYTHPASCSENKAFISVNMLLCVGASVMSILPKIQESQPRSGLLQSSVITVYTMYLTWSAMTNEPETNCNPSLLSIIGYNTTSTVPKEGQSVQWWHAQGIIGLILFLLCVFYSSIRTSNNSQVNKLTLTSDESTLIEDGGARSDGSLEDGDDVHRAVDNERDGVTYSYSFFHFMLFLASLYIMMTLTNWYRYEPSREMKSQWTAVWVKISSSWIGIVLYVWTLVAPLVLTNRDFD
UniProt O75792, sequence (O75792 whole entry, looked up): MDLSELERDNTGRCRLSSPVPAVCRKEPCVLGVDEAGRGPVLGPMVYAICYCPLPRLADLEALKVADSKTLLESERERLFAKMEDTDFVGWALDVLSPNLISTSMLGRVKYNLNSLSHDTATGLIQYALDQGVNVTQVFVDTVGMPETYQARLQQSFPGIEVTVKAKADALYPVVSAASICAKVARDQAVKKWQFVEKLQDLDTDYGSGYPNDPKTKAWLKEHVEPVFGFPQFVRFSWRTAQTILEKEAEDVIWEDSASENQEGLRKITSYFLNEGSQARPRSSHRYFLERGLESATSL
UniProt Q8N0T1, sequence (Q8N0T1 whole entry, looked up): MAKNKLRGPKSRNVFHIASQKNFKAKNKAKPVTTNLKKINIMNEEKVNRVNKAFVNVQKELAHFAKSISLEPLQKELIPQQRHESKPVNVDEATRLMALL
UniProt Q9BWJ5, sequence (Q9BWJ5 whole entry, looked up): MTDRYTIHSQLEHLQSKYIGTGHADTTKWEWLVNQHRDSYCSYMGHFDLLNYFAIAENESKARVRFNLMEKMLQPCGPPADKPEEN
UniProt O00560, sequence (O00560 whole entry, looked up): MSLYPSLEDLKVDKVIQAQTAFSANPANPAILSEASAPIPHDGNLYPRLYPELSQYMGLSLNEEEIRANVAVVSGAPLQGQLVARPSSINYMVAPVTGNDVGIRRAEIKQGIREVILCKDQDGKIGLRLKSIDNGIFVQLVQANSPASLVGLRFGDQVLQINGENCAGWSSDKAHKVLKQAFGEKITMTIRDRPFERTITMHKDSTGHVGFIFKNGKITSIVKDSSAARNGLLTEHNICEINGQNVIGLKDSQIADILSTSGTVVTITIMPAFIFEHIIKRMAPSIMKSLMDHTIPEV
UniProt Q14151, sequence (Q14151 whole entry, looked up): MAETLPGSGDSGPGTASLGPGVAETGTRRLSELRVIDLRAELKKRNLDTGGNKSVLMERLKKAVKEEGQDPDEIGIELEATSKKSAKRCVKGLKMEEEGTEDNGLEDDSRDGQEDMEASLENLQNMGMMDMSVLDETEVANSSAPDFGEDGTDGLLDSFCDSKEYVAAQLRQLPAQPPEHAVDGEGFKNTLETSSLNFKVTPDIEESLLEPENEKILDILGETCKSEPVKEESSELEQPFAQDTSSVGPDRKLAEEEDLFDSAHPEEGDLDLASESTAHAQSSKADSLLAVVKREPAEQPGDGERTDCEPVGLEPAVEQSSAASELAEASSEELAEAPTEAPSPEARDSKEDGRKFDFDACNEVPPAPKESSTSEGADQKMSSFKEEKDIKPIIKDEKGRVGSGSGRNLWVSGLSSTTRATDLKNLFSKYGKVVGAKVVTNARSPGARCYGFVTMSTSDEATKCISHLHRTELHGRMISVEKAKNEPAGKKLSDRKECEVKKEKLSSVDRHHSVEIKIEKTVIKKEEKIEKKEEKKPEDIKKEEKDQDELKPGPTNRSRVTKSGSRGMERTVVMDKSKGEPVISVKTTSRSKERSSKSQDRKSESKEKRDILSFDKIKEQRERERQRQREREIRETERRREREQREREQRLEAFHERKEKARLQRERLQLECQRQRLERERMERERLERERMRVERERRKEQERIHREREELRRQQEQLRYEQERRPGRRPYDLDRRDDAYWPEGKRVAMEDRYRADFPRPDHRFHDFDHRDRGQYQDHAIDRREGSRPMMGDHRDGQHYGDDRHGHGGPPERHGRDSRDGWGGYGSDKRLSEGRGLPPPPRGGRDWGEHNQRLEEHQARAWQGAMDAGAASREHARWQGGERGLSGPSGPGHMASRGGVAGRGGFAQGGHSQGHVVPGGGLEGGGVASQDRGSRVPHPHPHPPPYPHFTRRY
UniProt O75582, sequence (O75582 whole entry, looked up): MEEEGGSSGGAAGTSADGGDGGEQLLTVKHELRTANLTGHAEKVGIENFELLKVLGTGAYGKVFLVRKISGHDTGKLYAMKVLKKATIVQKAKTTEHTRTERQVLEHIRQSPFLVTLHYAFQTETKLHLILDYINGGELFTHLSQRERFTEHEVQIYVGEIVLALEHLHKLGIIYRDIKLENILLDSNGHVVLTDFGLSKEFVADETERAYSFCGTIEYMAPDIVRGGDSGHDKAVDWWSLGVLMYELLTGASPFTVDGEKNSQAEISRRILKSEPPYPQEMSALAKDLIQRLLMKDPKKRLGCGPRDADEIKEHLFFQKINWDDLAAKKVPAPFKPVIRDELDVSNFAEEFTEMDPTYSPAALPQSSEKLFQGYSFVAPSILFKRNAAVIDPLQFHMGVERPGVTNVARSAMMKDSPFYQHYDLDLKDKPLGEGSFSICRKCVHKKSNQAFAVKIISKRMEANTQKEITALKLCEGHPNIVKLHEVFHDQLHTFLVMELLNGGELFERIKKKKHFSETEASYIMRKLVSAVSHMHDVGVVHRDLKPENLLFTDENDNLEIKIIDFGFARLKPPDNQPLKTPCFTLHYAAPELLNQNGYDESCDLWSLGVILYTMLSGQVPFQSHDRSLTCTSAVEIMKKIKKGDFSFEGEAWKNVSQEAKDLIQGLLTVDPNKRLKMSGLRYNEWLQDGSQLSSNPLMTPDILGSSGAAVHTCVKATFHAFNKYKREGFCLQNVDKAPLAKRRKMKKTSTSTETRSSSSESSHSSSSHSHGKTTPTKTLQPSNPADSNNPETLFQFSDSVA
UniProt O75056, sequence (O75056 whole entry, looked up): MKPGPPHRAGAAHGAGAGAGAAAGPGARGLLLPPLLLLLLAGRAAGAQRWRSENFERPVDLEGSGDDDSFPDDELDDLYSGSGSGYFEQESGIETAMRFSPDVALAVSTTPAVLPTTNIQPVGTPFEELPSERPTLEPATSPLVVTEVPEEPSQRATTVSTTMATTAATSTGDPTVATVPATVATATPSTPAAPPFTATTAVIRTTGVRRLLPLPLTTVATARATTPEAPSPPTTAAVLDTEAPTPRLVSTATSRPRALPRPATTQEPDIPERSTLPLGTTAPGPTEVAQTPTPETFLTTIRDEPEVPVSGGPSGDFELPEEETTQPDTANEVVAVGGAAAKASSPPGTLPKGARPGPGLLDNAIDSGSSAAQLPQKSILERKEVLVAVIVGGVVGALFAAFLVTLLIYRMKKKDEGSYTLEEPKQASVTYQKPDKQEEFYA
UniProt P04049, sequence (P04049 whole entry, looked up): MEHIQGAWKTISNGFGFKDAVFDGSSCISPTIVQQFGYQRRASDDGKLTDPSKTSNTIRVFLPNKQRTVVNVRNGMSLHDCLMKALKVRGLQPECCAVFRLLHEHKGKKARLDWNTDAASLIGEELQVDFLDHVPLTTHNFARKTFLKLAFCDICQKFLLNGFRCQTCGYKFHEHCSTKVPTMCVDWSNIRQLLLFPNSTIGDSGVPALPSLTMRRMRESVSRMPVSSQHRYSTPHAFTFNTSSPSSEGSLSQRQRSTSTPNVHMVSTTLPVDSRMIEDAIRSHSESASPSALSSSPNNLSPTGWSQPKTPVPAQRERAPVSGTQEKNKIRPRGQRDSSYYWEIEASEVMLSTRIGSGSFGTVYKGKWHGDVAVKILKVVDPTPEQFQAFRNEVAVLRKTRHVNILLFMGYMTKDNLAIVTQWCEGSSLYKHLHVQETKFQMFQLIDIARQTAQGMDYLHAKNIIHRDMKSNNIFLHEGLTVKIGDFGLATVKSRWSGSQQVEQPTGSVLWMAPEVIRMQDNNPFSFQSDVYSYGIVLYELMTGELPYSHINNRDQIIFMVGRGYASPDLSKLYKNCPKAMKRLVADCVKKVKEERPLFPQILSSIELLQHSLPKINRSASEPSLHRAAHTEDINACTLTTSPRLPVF
UniProt Q86X27, sequence (Q86X27 whole entry, looked up): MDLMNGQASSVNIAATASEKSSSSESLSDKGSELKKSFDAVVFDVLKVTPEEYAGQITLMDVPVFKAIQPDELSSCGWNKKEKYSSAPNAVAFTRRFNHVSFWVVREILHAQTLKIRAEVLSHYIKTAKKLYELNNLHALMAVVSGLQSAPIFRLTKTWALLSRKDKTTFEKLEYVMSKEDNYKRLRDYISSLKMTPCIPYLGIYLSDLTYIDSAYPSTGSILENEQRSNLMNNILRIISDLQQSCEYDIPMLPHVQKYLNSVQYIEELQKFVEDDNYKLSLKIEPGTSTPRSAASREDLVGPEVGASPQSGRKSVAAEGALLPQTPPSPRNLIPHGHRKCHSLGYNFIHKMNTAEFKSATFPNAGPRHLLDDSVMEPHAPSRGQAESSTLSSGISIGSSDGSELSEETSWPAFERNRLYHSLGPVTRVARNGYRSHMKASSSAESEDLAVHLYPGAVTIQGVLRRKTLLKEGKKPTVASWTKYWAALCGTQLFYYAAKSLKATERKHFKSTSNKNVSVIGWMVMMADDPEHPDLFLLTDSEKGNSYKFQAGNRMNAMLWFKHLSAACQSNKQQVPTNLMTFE
UniProt Q9Y3L5, sequence (Q9Y3L5 whole entry, looked up): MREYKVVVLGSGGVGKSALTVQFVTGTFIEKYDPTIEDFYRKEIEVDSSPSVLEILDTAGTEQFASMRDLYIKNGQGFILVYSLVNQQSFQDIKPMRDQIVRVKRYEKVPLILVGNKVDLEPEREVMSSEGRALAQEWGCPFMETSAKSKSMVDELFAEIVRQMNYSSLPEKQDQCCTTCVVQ

Target	log2 fold change [1]	log2 fold change (filanesib)	log2 fold change (zotarolimus)	log2 fold change (idasanutlin)	log2 fold change (alisertib)	log2 fold change [2]	log2 fold change (gefitinib)	log2 fold change [3]	log2 fold change (lapatinib)	log2 fold change (pictilisib)
RPRD1B (UniProt Q9NQG5)	0.014	0.022	-0.018	-0.031	-0.011	0.106	0.037	0.061	-0.004	0.019
RNASEH2A (UniProt O75792)	0.029	-0.005	0.034	-0.007	-0.016	0.049	-0.013	0.031	-0.029	0.234
SART3, A0A499FI31	0.059	-0.036	0.054	-0.044	-0.042	-0.192	-0.019	-0.019	0.016	-0.083
RBIS (UniProt Q8N0T1)	-0.069	0.077	-0.075	0.061	-0.053	-0.018	-0.056	-0.012	0.012	-0.04
RPS6KA3 (UniProt P51812)	-0.013	0	0.033	-0.008	–	-0.221	-0.033	0.013	0.011	-0.011
RIOK3 (UniProt O14730)	-0.039	-0.049	-0.019	0.052	-0.029	-0.009	0.007	0.01	0.003	0.095
RNF14 (UniProt Q9UBS8)	0.034	-0.093	0.018	0.043	-0.035	-0.038	0.003	-0.048	0.006	0.045
RBM22 (UniProt Q9NW64)	-0.105	0.096	0	0.056	-0.002	0.021	-0.058	0.083	0.036	-0.031
SAFB2 (UniProt Q14151)	-0.044	0.409 (active)	0.017	0.085	-0.045	-0.046	0	-0.037	0.048	-0.032
RAF1 isoform 2 (UniProt P04049)	0.035	0.085	-0.024	-0.102	0.139	-0.246	–	-0.067	0.051	0.207
RAD50, A0A494C0Y7	-0.054	0.001	-0.021	-0.05	0.127	-0.077	–	0.035	-0.142	0.085
SFXN5 (UniProt Q8TD22)	-0.104	-0.007	0.025	-0.172	0.027	-0.019	-0.013	0.035	0.017	0.061
RAB3IL1 (UniProt E9PK89)	0.031	-0.22	0.093	-0.035	–	0.097	-0.034	–	0.063	-0.075
RPL31 (UniProt P62899)	-0.084	0.277	-0.013	0.151	-0.118	-0.013	-0.075	-0.25	0.103	-0.092
RPS13 (UniProt P62277)	-0.132	0.394	0.015	0.145	-0.164	-0.012	-0.051	-0.316	0.117	-0.226
RELA (UniProt Q04206)	0.025	-0.002	0.024	-0.039	-0.028	-0.031	0.023	0.005	0.012	-0.007
RRAS2 isoform 4 (UniProt P62070)	0.004	0.059	-0.025	0.016	-0.099	0.075	0.061	0.093	0.017	0.05
RABGGTA (UniProt Q92696)	0.019	-0.013	0.022	-0.019	0.016	-0.007	0.041	0.017	0.002	0.067

Target	log2 fold change [1]	log2 fold change (filanesib)	log2 fold change (zotarolimus)	log2 fold change (idasanutlin)	log2 fold change (alisertib)	log2 fold change [2]	log2 fold change (gefitinib)	log2 fold change [3]	log2 fold change (lapatinib)	log2 fold change (pictilisib)
RPS6KA5 (UniProt O75582)	-0.276	–	–	–	-0.076	-0.185	–	0.131	0.057	–
RBMY1E (UniProt A6NEQ0)	0.078	–	0.083	–	-0.035	-0.476 (active)	-0.07	0.126	0.044	0.015
SH3PXD2B (UniProt A1X283)	–	-0.06	-0.003	-0.174	-0.02	–	0.149	-0.037	–	0.162
RAP2C (UniProt Q9Y3L5)	–	-0.011	-0.031	0.008	-0.073	0.016	-0.01	0.031	0.1	-0.799 (active)
RNF220 isoform 3 (UniProt Q5VTB9)	–	–	–	0.073	–	-0.153	–	–	0.261	–
RPAIN isoform 8 (UniProt Q86UA6)	-0.055	0.006	0.028	0.109	–	-0.061	–	–	-0.063	–
RBM26 isoform 3 (UniProt Q5T8P6)	–	0.004	–	0.167	–	–	–	–	–	–
SLC1A3 (UniProt P43003)	–	–	-0.097	0	0.017	0.118	-0.023	0.012	-0.03	0.02
SDC3 (UniProt O75056)	–	0.081	-0.045	0.166	–	–	0.115	–	–	-0.674
RNF185 (UniProt Q96GF1)	–	–	0.117	-0.143	-0.145	-0.175	0.007	-0.016	-0.111	0.076
SDCBP isoform 2 (UniProt O00560)	–	-0.08	–	–	-0.236	0.045	-0.054	0.034	-0.04	0.228
SCLT1 (UniProt Q96NL6)	0.433 (active)	-0.063	0.079	–	-0.205	–	-0.022	0.046	–	0.185
SERINC1 (UniProt Q9NRX5)	0.073	-0.146	–	0.233	0.073	-0.208	-0.266	-0.167	-0.227	–
SEPTIN5 (UniProt G3XAH0)	–	-0.044	0.045	0.027	0.003	0.011	-0.057	0.036	0.094	0.051
RPS19 (UniProt M0R2L9)	–	–	–	-0.034	-0.463	-0.158	0.375	-0.331	-0.341	–
RALGPS2 (UniProt Q86X27)	0.246	–	0.038	-0.062	0.109	–	–	0.132	–	0.165
SF3B5 (UniProt Q9BWJ5)	0.19	0.2	–	0.085	-0.122	-0.026	0.027	0.044	-0.051	-0.069

Reference: the supplement of paper PMC10849652
